Assay results: the antibiotic and cytotoxicity screens of Wong et al. (2023)
About 3,300 (8.5%) of roughly 39,000 compounds were called active. The full list was thinned out, with actives kept by preference.

system: HepG2; test: cytotoxicity call (relative viability < 0.9); conditions: 10 µM

SMILES	cytotoxicity call
C=CCC[C@@H](Cc1ccc(F)cc1)C(=O)OC[C@H]1CCCN1C(=O)[C@H](CC=C)CC(=O)N(CCO)Cc1ccccc1	inactive
COc1ccc([Si](C)(C)[C@H]2[C@H](CCO)O[C@@]3(C(=O)N(Cc4ccccc4)c4ccc(N5C(=O)COc6ccccc65)cc43)[C@@H]2C)cc1	active
C[C@@H]1CN([C@@H](C)CO)C(=O)c2cccc(NS(=O)(=O)c3ccc(Cl)cc3)c2O[C@@H]1CN(C)Cc1ccc(Oc2ccccc2)cc1	inactive
CCCNC(=O)N1C[C@]2(CCN(CC2)S(=O)(=O)c2ccc(cc2)OC)c2c(n(c3cc(ccc23)OC)C)[C@@H]1CO	active
C[C@H](CO)N1C[C@H](C)[C@H](CN(C)C(=O)C2CCOCC2)Oc2cc(C#Cc3ccncc3)ccc2S1(=O)=O	inactive
CNC(=O)C[C@@H]1CC[C@H]2[C@@H](COC[C@@H](O)CN2C(=O)c2ccccn2)O1	inactive
Oc1ccc(Cl)c2cccnc12 [listing 2 of 2 here]	active
C[C@H](CO)N1C[C@H](C)[C@H](CN(C)C(=O)C2CCCCC2)OCCCC[C@H](C)Oc2ccc(NC(=O)Nc3ccc(F)cc3)cc2C1=O	inactive
C[C@@H]1CN([C@H](C)CO)C(=O)c2cc(NC(=O)Nc3ccc(F)cc3)ccc2O[C@@H](C)CCCCO[C@H]1CN(C)C(=O)NC1CCCCC1	inactive
CS(=O)(=O)NC[C@@]12COC[C@H]1CN(C(=O)c1cnccn1)C2	inactive
Oc1ccc(O)cc1	active
C[C@H]1CCCCO[C@H](CN(C)S(=O)(=O)c2cccs2)[C@@H](C)CN([C@@H](C)CO)C(=O)c2cc(NC(=O)Nc3ccccc3)ccc2O1	inactive
Cc1noc(C)c1S(=O)(=O)Nc1ccc2c(c1)C(=O)N([C@@H](C)CO)C[C@H](C)[C@@H](CN(C)Cc1ccc(Cl)c(Cl)c1)OCCCC[C@H](C)O2	inactive
Oc1ccc(Cl)c2cccnc12 [listing 1 of 2 here]	active
C=CCNC(=O)[C@@H]1[C@H]2C(=O)O[C@H](c3ccccc3)[C@H](c3ccccc3)N2[C@H](c2ccccc2OCCO)[C@@]12C(=O)Nc1ccc(C#Cc3ccc(OC)cc3)cc12	inactive
COc1ccc(S(=O)(=O)N(C)C[C@H]2Oc3ncc(C#CC4(O)CCCC4)cc3C(=O)N([C@@H](C)CO)C[C@H]2C)cc1	inactive
C[C@@H]1CN([C@H](C)CO)C(=O)Cc2cc(NS(=O)(=O)c3ccc(F)cc3)ccc2O[C@@H]1CN(C)Cc1ccc(Oc2ccccc2)cc1	active
O=C(C[C@H]1CC=CCC[C@H](Cc2ccc(F)cc2)C(=O)OC[C@H](Cc2ccccc2)NC1=O)NCCO	inactive
CCc1ccc(NC(=N)N=C(N)N)cc1	inactive

SMILES	cytotoxicity call
CC(C)NC(=O)Nc1ccc2c(c1)CC(=O)N([C@@H](C)CO)C[C@H](C)[C@H](CN(C)S(=O)(=O)c1ccc(Cl)cc1)O2	inactive
Cc1ccc(S(=O)(=O)N[C@@H]2CC[C@@H](CCNC(=O)CN3CCOCC3)O[C@@H]2CO)cc1	inactive
C[C@@H]1CN([C@@H](C)CO)C(=O)Cc2cc(NS(C)(=O)=O)ccc2O[C@H]1CN(C)C(=O)Nc1ccc(F)cc1	inactive
C[C@@H]1CCCCO[C@@H](CN(C)C(=O)Nc2cccc3ccccc23)[C@@H](C)CN([C@H](C)CO)C(=O)c2cc(NS(=O)(=O)c3ccc(Cl)cc3)ccc2O1	inactive
Cc1ccc(S(=O)(=O)N2C[C@H](O)COC[C@H]3O[C@H](CC(=O)NCc4ccc5c(c4)OCO5)CC[C@@H]32)cc1	inactive
Cc1noc(C)c1NC(=O)Nc1ccc2c(c1)CC(=O)N([C@@H](C)CO)C[C@H](C)[C@@H](CN(C)S(=O)(=O)c1cccs1)O2	inactive
C[C@@H]1CN([C@@H](C)CO)C(=O)c2cc(NC(=O)c3ccncc3)ccc2O[C@@H]1CN(C)S(=O)(=O)c1cccs1	inactive
CNC(=O)[C@H]1O[C@H](n2cnc3c(NCc4cccc(I)c4)nc(Cl)nc32)[C@@H](O)[C@@H]1O	inactive
C[C@H](CO)N1C[C@H](C)[C@@H](CN(C)C(=O)Nc2ccc(C(F)(F)F)cc2)Oc2ncc(/C=C/c3ccccc3)cc2C1=O	inactive
COc1ccc2c(c(Br)c(C(=O)O)n2CCCOc2cccc3ccccc23)c1-c1ccccc1C	inactive
COc1ccc2c3c([nH]c2c1)[C@H](CO)N(C[C@]13CN(Cc2ccccc2F)C1)S(=O)(=O)c1cn(cn1)C	inactive
CC(=O)N(C)C[C@H]1Oc2cc(C#CCN(C)C)ccc2S(=O)(=O)N([C@@H](C)CO)C[C@@H]1C	inactive
CCCNC(=O)N[C@H]1C=C[C@@H](CC(=O)N2CCN(C)CC2)O[C@@H]1CO	inactive
COc1ccc(NC(=O)N(C)C[C@@H]2OCc3ccccc3-c3c(n(C)c4ccccc34)C(=O)N([C@H](C)CO)C[C@@H]2C)c(OC)c1	inactive
Cc1noc(C)c1S(=O)(=O)N(C)C[C@H]1Oc2ccc(NS(C)(=O)=O)cc2C(=O)N([C@@H](C)CO)C[C@H]1C	inactive
C[C@@H]1CN([C@@H](C)CO)C(=O)c2cccc(NS(=O)(=O)c3ccccc3)c2O[C@@H]1CN(C)S(=O)(=O)c1cn(C)cn1	inactive
COc1cccc(C(=O)Nc2ccc3c(c2)C(=O)N(C)[C@H]2CC[C@H](CC(=O)NCC(F)(F)F)O[C@H]2CO3)c1	inactive
C[N+](C)(C)CCCCCC[N+](C)(C)C.[Br-].[Br-]	inactive
CCC(CC)c1nc(Nc2ccccc2)c2ccccc2n1	inactive
